HPGD block: qHTS Assay for Inhibitors of HPGD (15-Hydroxyprostaglandin Dehydrogenase). 15-hydroxyprostaglandin dehydrogenase [NAD(+)] (Homo sapiens), P15428. purified HPGD, NADH fluorescence kinetic, PGE2 substrate. Potency, µM, for the others: top-dose activity change, negative = inhibition, actives largely listed as inhibitors. 150,000 compounds, 4.3% hits; also: potency is read from the fitted curve at half-maximal effect
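20 nM HPGD preincubated 15 min at room temperature with compound in 50 mM Tris-HCl pH 8, 0.01% Tween 20. Started with 1 mM NAD+ and 30 uM prostaglandin E2; NADH fluorescence (360/450 nm) read 5 times over 30-s intervals, last minus first.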
PNC assembly inh: High Content Assay for Compounds that inhibit the Assembly of the Perinucleolar Compartment; PC3M PTB-GFP, PNC prevalence imaging, 16 h; stronger effect = lower value; activity change (PNC), negative = inhibition, % at 10 µM; 140,000 compounds, 3.1% hits; AID 2417, 2010;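 active = readout at or below -70, meaning at least 70% loss of cells showing the perinucleolar compartment, a nuclear body marking cancer cells; inconclusive = readout between -30 and a set limit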;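 also: plate controls were DMSO wells for no effect and camptothecin positive control wells for full effect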
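PC3M cells stably expressing PTB-GFP, 750–1000 cells/well, treated 16 h at 37 °C with compound (23 nl of library stock), in duplicate. After paraformaldehyde fixation and Hoechst stain, imaged at 20x; PNC prevalence scored by image analysis.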
ALDH1A1 block: qHTS Assay for Inhibitors of Aldehyde Dehydrogenase 1 (ALDH1A1). Aldehyde dehydrogenase 1A1 (Homo sapiens), P00352. Purified ALDH1A1, NADH fluorescence, propionaldehyde substrate. Potency, µM (top dose mostly 75.3 µM), without a hit: top-dose activity, negative = inhibition, actives largely listed as inhibitors. 220,000 compounds, 7.3% hits;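 also: potency is read from the fitted curve at half-maximal effect; plate controls were no enzyme wells and a reference inhibitor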
Target sequence (P00352 whole entry, looked up): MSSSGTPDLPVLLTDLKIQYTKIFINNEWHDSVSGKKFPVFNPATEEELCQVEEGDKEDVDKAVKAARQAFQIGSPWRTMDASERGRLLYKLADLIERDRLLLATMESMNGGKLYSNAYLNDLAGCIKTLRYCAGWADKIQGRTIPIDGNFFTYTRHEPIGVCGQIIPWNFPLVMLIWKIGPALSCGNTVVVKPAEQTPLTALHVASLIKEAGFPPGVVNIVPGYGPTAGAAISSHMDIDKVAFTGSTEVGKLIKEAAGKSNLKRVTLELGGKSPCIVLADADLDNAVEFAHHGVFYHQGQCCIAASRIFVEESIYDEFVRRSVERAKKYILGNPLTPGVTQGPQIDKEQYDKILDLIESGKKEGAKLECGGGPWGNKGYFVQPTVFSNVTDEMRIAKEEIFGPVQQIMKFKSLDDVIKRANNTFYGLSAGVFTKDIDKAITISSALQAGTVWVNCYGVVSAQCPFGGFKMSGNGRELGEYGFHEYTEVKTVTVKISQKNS
An asterisk follows results filed as active; ? = inconclusive; nt = not tested or not shown; ! = a repeat was not active; [ ] = dose if it differs, or a comment. Only some compounds are listed: those with a hit (about 11% of all), similar ones and a draw of the others. Unless noted, calls follow the shape of the dose curve; as a rule, active = well fitted inhibition curve with a large enough effect (not every such curve was filed as active); inconclusive = small, poorly fitted or top-dose-only effect, or another doubt; inactive = no such curve, though single readings can be large or run the other way. Unless noted, % is scaled to controls: 0 for no effect and ±100 for the full control effect.

SMILES | HPGD block | PNC assembly inh | ALDH1A1 block
Cc1c(-c2ccc(Cl)cc2)noc1C1CCN(CCc2ccccc2)CC1 | 0% | nt | 3%
CCOC(=O)c1cnc(SC)nc1Sc1ccccc1Cl | 16µM* | -104* | 6%
Cc1ccc(NC(=O)N2CCC(C(=O)NCc3ccccc3)CC2)cc1 | -14% | 296 | -8%
C#C[C@]1(O)CC[C@H]2[C@@H]3CCC4=C(CCC(=O)C4)[C@H]3CC[C@@]21C | -5% | 33 | -5%
COc1ccccc1C(=O)Nc1ncc2c(n1)CC(c1ccco1)CC2=O (stereo unspecified) | -6% | -3 | 8.9µM*
CCN(CC)c1ccc(/C=C(/C#N)C(=O)NC(C)C)o1 | nt | nt | 10µM*
O=c1cc(O)nc(SCc2ccc(Cl)cc2)[nH]1 | -11% | 19 | 9%
CCOC(=O)N/N=C1/C[C@@H](O)[C@@H](O)[C@@H]2[C@@H]3C(=O)N(c4cccc(Oc5ccccc5)c4)C(=O)[C@H]3CC[C@@H]12 | nt | nt | 22%[13.5 µM]
CCN(Cc1ccccc1)C(=O)c1ccc(Cl)cc1[N+](=O)[O-] | nt | nt | -7%
CCOC(=O)c1c(NC(=O)CSc2nnc(-c3ccco3)o2)sc(C(C)=O)c1C | 16µM* | -24 | -11%
N[C@H](C(=O)O)[C@H](OCc1ccccc1)C(=O)O | -4% | nt | -2%
CCC(=O)N1C(=O)CCN(C(C)=O)c2ccccc21 | -3% | -94* | -8%
NS(=O)(=O)c1ccc(NC(=O)COC(=O)C2CC(=O)N(Cc3ccccc3)C2)cc1 (stereo unspecified) | nt | nt | 14%
COc1cc(S(=O)(=O)N2CCC(c3nc4ccccc4s3)CC2)ccc1S(=O)(=O)N1CC(C)CC(C)C1 (stereo unspecified) | -10% | 257 | -2%
FC(F)(F)c1n[nH]c(=S)n1/N=C/c1ccco1 | -9% | -9 | -8%
O=C(NCc1ccc(Cl)cc1)c1ccc(Br)o1 | 35µM* | ? | 13µM*!
CC1(C)CC(=O)C(C=NCc2ccc3c(c2)OCO3)=C(O)C1 | -20% | ? | -7%
C=CCn1c(SCC(=O)O)nnc1-c1ccc(C(C)(C)C)cc1 | -21% | ? | ?
CC1=C(C(=O)Nc2ccc([N+](=O)[O-])cc2)C(c2cccc(C(F)(F)F)c2)NC(=S)N1c1ccccc1 (stereo unspecified) | -18% | 30 | 14µM*
COC(=O)C1=C(C(=O)OC)[C@@H]2Nc3ccccc3[C@@]23C[C@@H](C(=O)OC)N(C(=O)c2ccco2)C3=N1 | -15% | nt | -8%[13.5 µM]
CCOc1cc(/C=N/NC(N)=O)ccc1OCC(=O)Nc1ccc(C)c(C)c1 | nt | nt | -15%
CC(=O)c1ccc(N2CCN(CC(=O)Nc3ccc(N4CCOCC4)cc3)CC2)cc1 | nt | nt | 4%
OCCC1CN(Cc2cn[nH]c2C2CCCCC2)CCN1C1CCCCC1 (stereo unspecified) | nt | nt | 10%
COc1ccc2c(CC(=O)N3CCN(S(=O)(=O)c4cccs4)CC3)coc2c1 | -5% | 10 | 2.8µM*
CC(=O)NCCC(=O)Nc1sc2c(c1-c1nc3ccccc3[nH]1)CCCC2 | ? | -80* | ?
SMILES | HPGD block | PNC assembly inh | ALDH1A1 block
COc1ccc(/C=N/n2c(C)cc(C)c(C(N)=O)c2=O)cc1 | -4% | 31 | 1%
C/C(CCN1CCc2nc(-c3ccccc3)c(-c3ccccc3)cc2C1)=N\OC[C@@H](O)[C@@H]1O[C@@H]2OC(C)(C)O[C@@H]2[C@H]1O | nt | nt | 10%[13.5 µM]
CC(=O)NC(=S)Nc1ccc2oc(=O)ccc2c1 | nt | nt | 8.9µM*
O=C(C(NS(=O)(=O)c1cccs1)c1ccccc1)N1CCN(c2ccccc2)CC1 (stereo unspecified) | -11% | 30 | ?
COC(=O)c1ccccc1NC(=O)/C=C/c1ccco1 | -24% | -9 | 25µM*
CCN1CCC2(CC1)N=C(c1ccc(F)cc1)C(=S)N2C(=O)c1ccc(C(C)(C)C)cc1 | nt | 23 | 28µM*
C=CCn1sc(N)c(C(=O)OCC)c1=S | -6% | -28 | 5%
O=Cc1ccc(C(=O)O)cc1 | -10% | nt | 22µM*
CCCCn1nnc(NC(=S)NC(=O)c2cccs2)n1 | nt | 22 | 20µM*
Cc1nc2ccccc2cc1C(=O)N/N=C/c1ccccc1[N+](=O)[O-] | -15% | ? | 1%
c1ccc(CSc2nnc(-c3ccco3)n2Cc2ccco2)cc1 | -15% | -11 | ?
NC(=O)CSc1ccc(F)cc1 | nt | nt | 1%
O=C(NC1CC1)c1ccc(C2SCC(=O)N2Cc2ccccc2)cc1 (stereo unspecified) | nt | nt | 3%
CCOC(=O)c1sc(=S)n(C)c1NC(=O)c1ccccc1Cl | 28µM* | 23 | 32µM*
Nc1cc2c(nc3c4ccccc4c(N)cc3[n+]2-c2cccc3ccccc23)c2ccccc12 (tested in a mixture with another compound) | -11% | nt | ?
CCOC(=O)C(C(=O)c1ccccc1)[C@H](CCc1ccccc1)NC(=O)OC (stereo partly specified) | -4% | nt | -3%
CCCCCC[n+]1c(-c2ccccc2)csc1Nc1ccccc1 | -5% | ? | -9%
COc1ccc(CCNC(=O)CSc2nnc(Cn3c(=O)sc4ccccc43)n2C)cc1OC | nt | -15 | 0%
COc1ccc2c(c1)SCC/C2=C\CN1C(=O)CCC1=O | -11% | -4 | -4%
COC(=O)c1c(C)[nH]c(C(=O)CSc2nnnn2-c2ccccc2)c1C | -11% | -7 | 3%
CN(C1=C(NC(=O)c2ccccc2)C(=O)c2ccccc2C1=O)C1CCS(=O)(=O)C1 (stereo unspecified) | -27% | 95 | ?
CCOC(=O)c1oc2cc(O)c(CC)cc2c(=O)c1-c1cscn1 | nt | nt | -13%
CCOC(=O)N1CCC(N2CC34C=CC(O3)C(C(=O)Nc3ccc(F)cc3)C4C2=O)CC1 (stereo unspecified) | 0% | 15 | -6%
CCCc1cc(=O)[nH]c(SCC(=O)Nc2ccc(OC(F)F)cc2)n1 | -20% | -94* | -1%
Cc1cccc(-n2c(C)cc(/C=C3/C(=N)N4C(c5ccccc5)=CSC4=NC3=O)c2C)c1 | -25% | 5 | 4%
SMILES | HPGD block | PNC assembly inh | ALDH1A1 block
CCOC(=O)c1cc(-c2ccccc2)n(CC(=O)Nc2ccc(OC)c(OC)c2)c1C | -5% | -88* | 8%
COC(=O)c1c(NC(=O)c2ccco2)sc(C(=O)N(C)C)c1C | ? | -100* | ?
CCN(CC)C(=S)SCC(=O)Nc1ccc(F)cc1 | 18µM* | 5 | ?
CCOC(=O)CCCOC(=O)c1ccc(S(=O)(=O)N(C)C)cc1 | -13% | -100* | 6%
COc1ccc(CN(C(=O)c2cnccn2)C(C(=O)Nc2ccc(F)cc2)c2ccccc2)cc1 (stereo unspecified) | -9% | -95* | 10µM*
COCCNC(=S)Nc1ccc(Cl)c(Cl)c1 | nt | nt | 10%
CCCCNC(=O)c1cc(-c2ccc(OC)c(OC)c2)on1 | -18% | 15 | 11%
CCc1ccc(C(=O)CN2C(=O)NC(C)(CCc3ccccc3)C2=O)cc1 (stereo unspecified) | -4% | ? | 5%
CC(=O)c1ccc(NC(=O)C2CC(=O)N(C(C)C)C2)cc1 (stereo unspecified) | nt | nt | 10%
COCCN(C(=O)CN1CCN(S(=O)(=O)c2ccc(F)cc2)CC1)c1c(N)n(Cc2ccccc2)c(=O)[nH]c1=O | 1% | 31 | 2%
COc1ccc(CCNC(=O)c2cc(-c3ccccc3O)n[nH]2)cc1OC | 28µM* | ? | 7%
COCCOc1nc2c(c(=O)n(C)c(=O)n2C)n1Cc1cccc(OC)c1 | -2% | -28 | ?
Cc1ccc(S(=O)(=O)c2nc(C(C)(C)C)oc2N2CCOCC2)cc1 | -10% | 17 | 10µM*

Screening data deposited in PubChem by National Center for Advancing Translational Sciences (NCATS).
